We go through five compounds from PubChem BioAssay.

Assay [1] is described as follows: rapamycin-like changes in RPL19A-GFP expression – cell-based, S. cerevisiae, multiplex flow cytometry, primary screen (AID 1862; in the data active means percent of DMSO control GFP below about 86%;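 further: lower values mimic rapamycin by blocking the RPL19A rise seen in DMSO cells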). To be noted: S. cerevisiae RPL19A-GFP strain, flow cytometry fluorescence, 3 h; at 10 µM; stronger effect = lower value.
Assay [2] in a line: TOR pathway GLN3 branch reporter MEP2-GFP changes – S. cerevisiae, multiplex flow cytometry, primary screen (AID 1867;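 active means GFP response, as percent of the DMSO control, above the screen-wide mean plus 3 SD, about 139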;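 further: median GFP channel fluorescence of barcode-gated MEP2-GFP cells measured by flow cytometry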). To be noted: S. cerevisiae MEP2-GFP strain, 3 h, at 10 µM, stronger effect = higher value, 100% means same as DMSO wells. In general terms: A flow cytometer gives signals particle by particle.
Assay [3] can be described thus: TOR pathway RTG branch CIT2 reporter changes – S. cerevisiae, GFP fusion, multiplex flow cytometry, primary screen (AID 1870;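 active means percent response above a set limit, the screen-wide mean plus 3 SD, cut at about 130% in these data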;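 further: barcoded CIT2-GFP strain pooled with four other GFP strains with rapamycin as positive control; median GFP fluorescence per well over plate mean of DMSO wells so 100% = DMSO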). To be noted: S. cerevisiae CIT2-GFP expression, 3 h, at 10 µM, stronger effect = higher value.
Assay [4] in a line: TOR pathway LAP4-GFP level changes – S. cerevisiae, multiplex flow cytometry, primary screen (AID 1873;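 active means GFP signal, as percent of the solvent control, above the screen mean plus 3 SD, about 149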). To be noted: S. cerevisiae LAP4-GFP expression, 3 h, at 10 µM, stronger effect = higher value.
A short description of assay [5]: yeast AGP1-GFP level changes, GLN3 branch – cell-based, multiplex flow cytometry, S. cerevisiae, primary screen (AID 1887;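 active means GFP signal above the screen-wide mean plus 3 SD, that is over about 124.5% of the solvent control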;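 further: AGP1-GFP fusion strain of S. cerevisiae within a five-strain barcoded multiplex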). To be noted: 3 h, at 10 µM, stronger effect = higher value.
The nature of assay [6]: reduced mouse 2C T cell binding to pMHC/ICAM-1 vesicles – MLPCN validation set, flow cytometry, LFA-1/ICAM-1 modulator project, pilot screen (AID 2523;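 active means response below a set limit, under 55% cells CD8-positive and vesicle-bound, and CD8 cells' 90th-percentile brightness under 279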;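 on vesicle binding response: mean PE anti-B7-1 fluorescence of CD8+ cells relative to row control; 100% = QL9-loaded vesicles with DMSO vehicle in the same plate row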). To be noted: 2C mouse CD8+ T cells, at 7 µM, stronger effect = lower value; double positive events: measured here: CD8+/vesicle+ event percentage.
Assay [7] concerns the target Integrin beta-1 (Homo sapiens) + Integrin alpha-4 (Homo sapiens) (UniProt P13612+P05556). The assay is described as follows: alpha4beta1 integrin LIBS antibody binding reduction – U937 cells, HUTS-21 mAb, flow cytometry, validation set, VLA-4 allosteric modulator project, pilot screen (AID 2674;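 active means inhibition above 50%, about 3 SD of the validation set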;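 further: antibody binding induced by the VLA-4 ligand LDV present at three times its Kd; 0% = LDV ligand with antibody and no compound and 100% = antibody without LDV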). To be noted: HUTS-21 LIBS mAb binding, at 6.7 µM, stronger effect = higher value, binding induced by LDV ligand.

A short description of assay [8]: calorie-restriction mimetic ROS inhibitors, yeast – validation compound set, pilot screen (AID 2706;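 active means superoxide response below 65% of plate, a cut near 3 SD across the whole screen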;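 further: yeast exposed to compound for one week at 30 degrees C before staining; 100% = mean of all compound wells on the same plate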). To be noted: S. cerevisiae aging, superoxide DHE fluorescence; at 10 µM; stronger effect = lower value.
In assay [9] the target is Beta-adrenergic receptor kinase 1 (Homo sapiens) (UniProt P25098). The assay is described as follows: GRK2 binders displacing RNA aptamer, biochemical, validation, human GRK2, bead flow cytometry (AID 488806;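 active means aptamer binding inhibition above 30%, about 3 SD of noise from non-fluorescent compounds; inactive means inhibition at or below 30%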). To be noted: bead-bound GRK2, FAM-aptamer displacement, at 10 µM, stronger effect = higher value.
Beta-adrenergic receptor kinase 1 (Homo sapiens), sequence (P25098 whole entry, looked up): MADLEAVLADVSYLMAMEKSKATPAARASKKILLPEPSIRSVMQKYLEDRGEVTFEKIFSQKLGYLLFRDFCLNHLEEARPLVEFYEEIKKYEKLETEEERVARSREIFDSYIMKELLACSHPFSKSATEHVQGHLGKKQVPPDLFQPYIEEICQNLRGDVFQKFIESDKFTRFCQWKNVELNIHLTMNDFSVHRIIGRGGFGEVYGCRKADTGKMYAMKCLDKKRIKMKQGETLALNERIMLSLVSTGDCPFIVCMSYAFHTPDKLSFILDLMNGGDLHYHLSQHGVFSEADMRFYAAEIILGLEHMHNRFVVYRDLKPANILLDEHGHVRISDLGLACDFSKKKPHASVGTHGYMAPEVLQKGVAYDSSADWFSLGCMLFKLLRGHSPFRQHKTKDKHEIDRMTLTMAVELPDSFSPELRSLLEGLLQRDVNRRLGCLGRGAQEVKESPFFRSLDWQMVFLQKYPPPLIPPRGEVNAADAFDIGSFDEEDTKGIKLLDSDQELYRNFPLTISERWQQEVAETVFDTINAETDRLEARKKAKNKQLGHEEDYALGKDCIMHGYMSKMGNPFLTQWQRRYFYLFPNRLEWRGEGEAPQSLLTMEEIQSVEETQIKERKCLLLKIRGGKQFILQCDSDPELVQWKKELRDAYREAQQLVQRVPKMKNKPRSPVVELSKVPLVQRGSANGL
Assay [10] has as its target Beta-2 adrenergic receptor (Homo sapiens) (UniProt P07550). Kind of assay: agonist-induced loss of surface beta2AR – cell-based, FAP fluorogen, flow cytometry, validation set, pilot screen (AID 504459;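 active means percent response above 42, roughly 3 SD of non-fluorescent test compounds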;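 further: agonist-driven loss of surface beta2AR via internalization measured by FAP dye flow cytometry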). To be noted: Am2.2-beta2AR cells, at 10 µM, stronger effect = higher value.
Assay [11] addresses AP-2 complex subunit beta (Homo sapiens) (UniProt P63010). The assay is described as follows: beta-arrestin/AP2 interaction blockers – biochemical, validation set, GST-AP2 beads, flow cytometry, pilot screen (AID 504541;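 active means inhibition above 54%, about 3 SD of non-fluorescent compounds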;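 further: AP2 carries R879A mutation and is captured from E. coli lysate; bead-bound FITC arrestin peptide fluorescence measuring arrestin peptide binding to AP2; 0% = DMSO wells and 100% = excess unlabeled arrestin peptide control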). To be noted: FITC arrestin peptide, at 10 µM, stronger effect = higher value, AP2 beta2 appendage fragment, R879A mutant.
The nature of assay [12]: cytosolic pH regulators acting via V-ATPase – S. cerevisiae, pHLuorin, HTS validation (AID 504600; in the data active means response above about 15%;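 further: plate controls were DMSO for no effect and reference compound for full effect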). To be noted: V-ATPase proton transport, at 10 µM, stronger effect = higher value.
Assay [13] deals with anti-desmoglein-3 scFv antibody binding to human DSG3. Kind of assay: blockers of pathogenic pemphigus antibody–desmoglein-3 binding – biochemical, validation compound set, bead-based, flow cytometry, pilot screen (AID 588368;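 active means binding below the plate cutoff, the plate median minus 3 SD, with a reading above zero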;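 further: signal is the median channel fluorescence of bead-bound GFP antibody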). To be noted: Protein G beads, DSG3-Fc, scFv-GFP binding, at 10 µM, stronger effect = lower value.
The nature of assay [14]: Nile Red efflux blockade in pump-expressing yeast – validation compound set, multiplex, phenotypic, pilot screen (AID 588506).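 Further: Nile Red retained in cells so higher fluorescence means more efflux inhibition; 0 = negative control wells and 1 = enniatin B 25 µM full block.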 To be noted: S. cerevisiae pump-expressing triplex, Nile Red efflux flow cytometry; at 10 µM; stronger effect = higher value; the pumps come from Candida albicans.
Assay [15] concerns the target ATP-binding cassette sub-family B member 6 (Homo sapiens) (UniProt Q9NP58). Kind of assay: blockers of ABCB6-driven porphyrin uptake – K562-ABCB6 cells, flow cytometry, validation set, pilot screen (AID 588550;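 active means inhibition above the screen-wide mean plus 3 SD, about 51%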;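 further: 0% = DMSO wells and 100% = benzethonium chloride 70 µM positive control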). To be noted: K562-ABCB6 porphyrin accumulation, 1 h, at 10 µM, stronger effect = higher value.
Assay [16] is described as follows: AML differentiation inducers, ER-HoxA9 marrow cells – cell-based, GFP/MAC1 double positive, flow cytometry, validation set, primary screen (AID 588685;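 active means differentiation response of at least 50%, scaled between solvent and reference control, from cells with both markers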;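 further: compound exposure lasts four days before antibody staining and flow analysis; 0% = DMSO wells and 100% = 5 µM fulvestrant positive control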). To be noted: stronger effect = higher value, normalized: vehicle 0, fulvestrant 100.

Each structure is given as a SMILES string. Inconclusive results are not listed. The source made the active and inactive calls.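 How the source made its calls, unless noted: active means efflux inhibition above 0.42, the validation set average plus 4 SD; inconclusive means no clear call, values can overlap the other calls; inactive means the rest.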

One may read the inhibition as the relative decrease from the control value, in per cent.

AP-2 complex subunit beta (Homo sapiens), sequence (P63010 whole entry, looked up, the tested form may be a part, one chain of several): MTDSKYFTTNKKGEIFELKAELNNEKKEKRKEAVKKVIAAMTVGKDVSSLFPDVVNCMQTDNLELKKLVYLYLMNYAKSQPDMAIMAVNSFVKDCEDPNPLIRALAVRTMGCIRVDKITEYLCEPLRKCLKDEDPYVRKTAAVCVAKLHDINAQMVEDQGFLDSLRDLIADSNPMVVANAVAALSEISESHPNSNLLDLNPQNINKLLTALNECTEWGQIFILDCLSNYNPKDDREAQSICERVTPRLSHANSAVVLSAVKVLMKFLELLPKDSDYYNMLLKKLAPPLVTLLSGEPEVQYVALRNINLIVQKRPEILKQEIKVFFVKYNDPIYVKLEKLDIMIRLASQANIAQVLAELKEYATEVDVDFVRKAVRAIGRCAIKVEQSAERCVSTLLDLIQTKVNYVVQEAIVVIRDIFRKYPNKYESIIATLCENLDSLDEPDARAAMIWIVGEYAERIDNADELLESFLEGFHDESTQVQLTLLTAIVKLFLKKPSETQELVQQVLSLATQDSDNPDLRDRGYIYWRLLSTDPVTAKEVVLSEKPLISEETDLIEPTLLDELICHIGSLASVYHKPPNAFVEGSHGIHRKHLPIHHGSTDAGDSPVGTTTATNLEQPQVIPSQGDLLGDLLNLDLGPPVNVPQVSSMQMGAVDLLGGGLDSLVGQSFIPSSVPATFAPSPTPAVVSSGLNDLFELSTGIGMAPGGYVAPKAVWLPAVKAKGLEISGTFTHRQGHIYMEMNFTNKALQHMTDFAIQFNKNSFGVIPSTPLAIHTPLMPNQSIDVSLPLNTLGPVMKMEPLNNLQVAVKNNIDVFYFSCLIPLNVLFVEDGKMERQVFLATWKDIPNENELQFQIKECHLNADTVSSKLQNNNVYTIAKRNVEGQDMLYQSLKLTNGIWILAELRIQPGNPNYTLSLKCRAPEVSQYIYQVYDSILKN
ATP-binding cassette sub-family B member 6 (Homo sapiens), sequence (Q9NP58 whole entry, looked up): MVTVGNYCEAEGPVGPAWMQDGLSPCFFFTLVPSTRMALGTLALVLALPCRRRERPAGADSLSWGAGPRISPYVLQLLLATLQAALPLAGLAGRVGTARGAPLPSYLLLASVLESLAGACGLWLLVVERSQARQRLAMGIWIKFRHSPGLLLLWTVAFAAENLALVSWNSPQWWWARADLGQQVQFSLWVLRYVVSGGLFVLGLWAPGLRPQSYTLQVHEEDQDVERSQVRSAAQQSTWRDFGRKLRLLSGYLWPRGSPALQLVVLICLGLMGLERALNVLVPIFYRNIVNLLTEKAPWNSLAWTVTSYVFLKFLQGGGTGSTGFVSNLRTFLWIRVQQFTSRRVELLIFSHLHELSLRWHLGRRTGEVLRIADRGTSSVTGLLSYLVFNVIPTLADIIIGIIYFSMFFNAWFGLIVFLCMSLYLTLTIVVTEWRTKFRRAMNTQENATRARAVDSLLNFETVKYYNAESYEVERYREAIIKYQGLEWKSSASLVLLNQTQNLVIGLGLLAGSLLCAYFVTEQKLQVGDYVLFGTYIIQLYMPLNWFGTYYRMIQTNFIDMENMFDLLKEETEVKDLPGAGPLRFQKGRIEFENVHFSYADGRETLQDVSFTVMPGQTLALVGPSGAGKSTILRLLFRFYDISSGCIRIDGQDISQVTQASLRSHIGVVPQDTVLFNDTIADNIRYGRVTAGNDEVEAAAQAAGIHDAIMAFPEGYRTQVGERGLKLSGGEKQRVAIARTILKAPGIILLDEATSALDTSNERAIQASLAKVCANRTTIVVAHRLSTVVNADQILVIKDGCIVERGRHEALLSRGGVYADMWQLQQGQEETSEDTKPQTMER
Beta-2 adrenergic receptor (Homo sapiens), sequence (P07550 whole entry, looked up): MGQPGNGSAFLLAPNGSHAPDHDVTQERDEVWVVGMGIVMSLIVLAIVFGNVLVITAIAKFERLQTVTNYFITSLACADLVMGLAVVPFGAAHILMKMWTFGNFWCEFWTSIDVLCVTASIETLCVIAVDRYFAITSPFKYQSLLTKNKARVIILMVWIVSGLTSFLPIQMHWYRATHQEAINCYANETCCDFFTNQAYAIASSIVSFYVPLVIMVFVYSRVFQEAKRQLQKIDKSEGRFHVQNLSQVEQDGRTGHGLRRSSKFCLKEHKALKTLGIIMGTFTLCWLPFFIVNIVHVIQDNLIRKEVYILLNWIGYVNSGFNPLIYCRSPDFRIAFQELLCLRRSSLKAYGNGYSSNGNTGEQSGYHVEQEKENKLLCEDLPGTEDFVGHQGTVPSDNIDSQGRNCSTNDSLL
Integrin beta-1 (Homo sapiens) + Integrin alpha-4 (Homo sapiens), sequence (P05556 whole entry, looked up): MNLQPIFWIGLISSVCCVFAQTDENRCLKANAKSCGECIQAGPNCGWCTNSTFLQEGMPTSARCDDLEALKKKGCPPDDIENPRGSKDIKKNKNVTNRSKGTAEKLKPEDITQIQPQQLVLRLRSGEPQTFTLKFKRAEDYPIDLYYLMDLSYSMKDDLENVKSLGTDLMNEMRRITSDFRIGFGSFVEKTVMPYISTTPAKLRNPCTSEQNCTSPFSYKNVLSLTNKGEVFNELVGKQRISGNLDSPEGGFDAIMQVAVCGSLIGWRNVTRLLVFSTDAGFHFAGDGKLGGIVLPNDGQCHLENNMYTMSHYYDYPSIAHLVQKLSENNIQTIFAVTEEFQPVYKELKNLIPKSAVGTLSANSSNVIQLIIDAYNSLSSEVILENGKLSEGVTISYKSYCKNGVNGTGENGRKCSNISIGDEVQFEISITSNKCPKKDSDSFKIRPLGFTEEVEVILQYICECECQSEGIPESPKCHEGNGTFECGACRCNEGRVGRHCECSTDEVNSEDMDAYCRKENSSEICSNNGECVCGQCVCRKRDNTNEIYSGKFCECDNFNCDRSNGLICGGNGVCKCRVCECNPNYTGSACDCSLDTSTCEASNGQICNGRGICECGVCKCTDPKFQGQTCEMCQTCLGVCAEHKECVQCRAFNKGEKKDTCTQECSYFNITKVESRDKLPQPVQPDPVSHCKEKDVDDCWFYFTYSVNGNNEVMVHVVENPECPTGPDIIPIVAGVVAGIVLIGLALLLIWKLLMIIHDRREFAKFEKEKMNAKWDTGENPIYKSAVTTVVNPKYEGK
Integrin beta-1 (Homo sapiens) + Integrin alpha-4 (Homo sapiens), sequence (P13612 whole entry, looked up): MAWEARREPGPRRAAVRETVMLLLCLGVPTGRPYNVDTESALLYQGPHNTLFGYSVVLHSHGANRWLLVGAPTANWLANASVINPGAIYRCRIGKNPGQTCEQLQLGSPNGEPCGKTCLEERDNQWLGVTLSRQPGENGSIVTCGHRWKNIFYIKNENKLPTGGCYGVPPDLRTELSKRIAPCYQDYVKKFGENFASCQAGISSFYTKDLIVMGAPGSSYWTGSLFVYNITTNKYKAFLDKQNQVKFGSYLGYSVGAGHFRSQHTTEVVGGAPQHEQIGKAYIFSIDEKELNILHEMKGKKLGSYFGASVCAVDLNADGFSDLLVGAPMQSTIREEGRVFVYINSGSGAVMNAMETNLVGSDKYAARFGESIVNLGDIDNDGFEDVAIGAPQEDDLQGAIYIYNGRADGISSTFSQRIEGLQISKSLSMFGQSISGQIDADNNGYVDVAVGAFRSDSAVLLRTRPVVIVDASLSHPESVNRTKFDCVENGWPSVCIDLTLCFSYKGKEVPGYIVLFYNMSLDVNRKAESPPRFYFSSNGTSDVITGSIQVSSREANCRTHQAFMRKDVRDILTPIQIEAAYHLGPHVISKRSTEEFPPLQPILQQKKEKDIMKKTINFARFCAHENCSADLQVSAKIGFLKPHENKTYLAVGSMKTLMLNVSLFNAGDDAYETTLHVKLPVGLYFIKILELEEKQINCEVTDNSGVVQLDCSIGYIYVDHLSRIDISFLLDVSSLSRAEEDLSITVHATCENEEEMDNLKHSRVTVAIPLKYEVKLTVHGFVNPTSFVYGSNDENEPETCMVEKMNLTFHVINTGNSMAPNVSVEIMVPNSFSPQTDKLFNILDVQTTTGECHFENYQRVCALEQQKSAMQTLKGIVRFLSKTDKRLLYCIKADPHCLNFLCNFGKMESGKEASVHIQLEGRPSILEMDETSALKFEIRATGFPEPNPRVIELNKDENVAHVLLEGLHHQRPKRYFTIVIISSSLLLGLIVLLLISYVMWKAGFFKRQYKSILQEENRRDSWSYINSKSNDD

For the compound `CC(=O)C1=C(O)C(=O)N(CC(=O)O)C1c1ccccc1Cl` (stereo not given), the percent of DMSO control GFP in [1] was 93.5% (inactive). Moreover, the GFP response vs DMSO was 136% (inactive) in assay [2] and 82.5% (inactive) in assay [4]. For the same compound, the percent response of DMSO control in assay [3] was 88.6% (inactive). For the same compound, in assay [5], the GFP response, % of DMSO was 90.3% (inactive). In [6], this compound showed a double positive events of 54.3%. Moreover, the vesicle binding response in assay [6] is 175% (inactive). Moreover, the inhibition in assay [7] is 10.3% (inactive); in assay [11] it was 1.11% (inactive); in [15], 13% (inactive). In addition, the superoxide response (% of plate) in assay [8] was 106% (inactive). The aptamer binding inhibition in [9] was 4% (inactive). In addition, the figures for the response in assay [10] and in assay [12] were -4% (inactive) and 0% (inactive), respectively. Besides, the binding (% of control) in assay [13] is 100% (inactive). Moreover, in [14], the efflux inhibition (fraction of control) is -0.2 (inactive). In addition, the differentiation response in assay [16] is -4.91% (inactive).
For `CCCC(=O)Nc1ccccc1NC(C)=O`, the percent of DMSO control GFP in [1] was 101% (inactive). Further, the GFP response vs DMSO in assay [2] is 102% (inactive); in assay [4] it was 99.1% (inactive). Besides, the percent response of DMSO control in assay [3] was 108% (inactive). Also, the GFP response, % of DMSO in assay [5] is 104% (inactive). For the same compound, the double positive events in assay [6] stood at 65.9%. In assay [6], the vesicle binding response is 170% (inactive). Besides, the inhibition was -9.13% (inactive) in [7], -1.46% (inactive) in assay [11] and 0% (inactive) in assay [15]. In addition, the superoxide response (% of plate) in assay [8] was 111% (inactive). For the same compound, the aptamer binding inhibition in assay [9] is 1% (inactive). The response in assay [10] is 5.03% (inactive); in assay [12], 0.04% (inactive). Moreover, the binding (% of control) in [13] is 95.1% (inactive). Also, the efflux inhibition (fraction of control) in [14] is 1.13 (active). For the same compound, the differentiation response in assay [16] is -1.65% (inactive).
Take `CN1CCCN(C(c2ccccc2)c2ccc(Cl)cc2)CC1` (stereo not given): in [1], the percent of DMSO control GFP is 97.1% (inactive). The values for the GFP response vs DMSO in [2] and in assay [4] were 102% (inactive) and 123% (inactive), respectively. Moreover, in assay [3], the percent response of DMSO control is 103% (inactive). Further, in assay [5], the GFP response, % of DMSO is 120% (inactive). Further, the double positive events in assay [6] is 54.6%. Besides, the vesicle binding response in assay [6] is 171% (inactive). The inhibition in [7] was 39.8% (inactive); in [11] it was -13.9% (inactive); in assay [15], 2% (inactive). In addition, the superoxide response (% of plate) in assay [8] was 107% (inactive). The aptamer binding inhibition in assay [9] is -14% (inactive). Besides, the response in [10] is 29.3% (inactive); in assay [12] it was -5.79% (inactive). Also, in assay [13], the binding (% of control) is 107% (inactive). Moreover, the efflux inhibition (fraction of control) in [14] is 0.04 (inactive). For the same compound, in assay [16], the differentiation response was -7.94% (inactive).
In the case of `COc1ccc(OC)c(S(=O)(=O)N2CCCc3ccccc32)c1`, the percent of DMSO control GFP in assay [1] is 101% (inactive). Further, the GFP response vs DMSO is 104% (inactive) in assay [2] and 126% (inactive) in assay [4]. Besides, the percent response of DMSO control in [3] is 91.3% (inactive). The GFP response, % of DMSO in assay [5] is 105% (inactive). Besides, the double positive events in assay [6] turned out to be 58.6%. Further, the vesicle binding response in assay [6] is 124% (inactive). In addition, the results for the inhibition in [7], in assay [11] and in [15] were 15% (inactive), 2.15% (inactive) and 24% (inactive), respectively. Besides, in [8], the superoxide response (% of plate) was 97.2% (inactive). In addition, the aptamer binding inhibition in [9] was 5% (inactive). Besides, the response in assay [10] is 2.04% (inactive); in [12], -1.7% (inactive). Besides, the binding (% of control) in assay [13] was 105% (inactive). Also, the efflux inhibition (fraction of control) in [14] was 0.18 (inactive). Also, the differentiation response in assay [16] was -8.96% (inactive).
Regarding `CCOc1ccc(C(NC(C)=O)c2ccc(OC)c(OC)c2)cc1` (stereo not given), in assay [1], the percent of DMSO control GFP is 99.8% (inactive). Further, the GFP response vs DMSO in [2] is 104% (inactive); in assay [4], 101% (inactive). Also, the percent response of DMSO control in assay [3] was 99.3% (inactive). Moreover, the GFP response, % of DMSO in assay [5] was 100% (inactive). In assay [6], this compound yielded a double positive events of 58.9%. Further, the vesicle binding response in [6] was 28% (inactive). The figures for the inhibition in assay [7], in assay [11] and in assay [15] were -20.4% (inactive), -21.1% (inactive) and 8% (inactive), respectively. Further, in [8], the superoxide response (% of plate) was 107% (inactive). Also, the aptamer binding inhibition in assay [9] was 5% (inactive). Moreover, the results for the response in [10] and in assay [12] were -0.66% (inactive) and -0.46% (inactive), respectively. In addition, the binding (% of control) in [13] is 99.2% (inactive). Moreover, in [14], the efflux inhibition (fraction of control) is -0.63 (inactive). Further, the differentiation response in assay [16] is 0% (inactive).
